Screening data as filed in PubChem.
An excerpt weighted towards active compounds, which were near 2.3% of everything screened.
FUS yeast rescue – rescues growth of FUS-expressing yeast | Potency, µM (top dose mostly 76.6 µM), hits mostly activators | S. cerevisiae FUS-expressing, growth rescue, OD600, 24 h | 0.24% of 390,000 active; further: nearly all actives have a fitted effect of over 55% in size
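FUS-expressing yeast, raffinose-pregrown, induced in 2% galactose minimal medium at OD 0.005; compounds in a dilution series, 24hr at 30C. Growth restoration read as absorbance at 600 nm. CP55940 positive control, DMSO negative.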
TDP-43 yeast inh – rescues yeast growth from TDP-43 toxicity | Potency, µM (highest dose often 46.1 µM), hits mostly activators | TDP-43 expressing yeast growth rescue, BacTiter-Glo, 24 h | 1.8% of 410,000 active; further: nearly all actives have a fitted effect of over 50% in size
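In this qHTS, compounds that restore growth of yeast expressing TDP-43 appear as activators. Cells (OD600=0.02, galactose medium, raffinose-pregrown) are incubated with compound 24 hr at 30 deg C and growth is quantified by BacTiter-Glo.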
aSyn yeast inh – rescues yeast growth from alpha-synuclein toxicity; AID 652106; Potency, µM (titrated, usually from 46.1 µM), hits mostly activators; Yeast expressing alpha-synuclein, growth rescue, BacTiter-Glo, 24 h; 0.14% of 370,000 active; further: nearly all actives have a fitted effect of over 65% in size
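Screening used galactose-induced yeast with toxic alpha-synuclein levels, exposed to compound for 24 hr at 30 deg C. Cell growth, read with BacTiter-Glo luminescence, gave the measured signal.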
BCR signal inh – chronic active BCR signaling inhibition; 0.05% of 340,000 active; Potency, µM (doses to about 46.1 µM), most hits filed as inhibitors; ABC-DLBCL IkBa-CBG/CBR reporter, luminescence ratio, 4 h; active means well fitted inhibition curve with a large enough effect in the signal ratio, with a control signal flat, not every such curve was filed as active; inconclusive means small, poorly fitted or top-dose-only effect, or effect the other way, or a change in a side signal; the % refers to the signal ratio
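TMD8 human ABC-DLBCL cells with doxycycline-inducible IκBα–green luciferase fusion and unfused red luciferase, in 0.5% FBS medium; compounds up to 46 uM, 4 h at 37C. Green/red luminescence ratio, filter-overlap corrected, fitted to concentration-response curves.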
uPA generation – cell surface uPA generation inhibition. cell surface uPA generation assay, qHTS. 0.31% of 330,000 active. Potency, µM (titrated, usually from 38.3 µM), hits mostly inhibitors; active means well fitted inhibition curve with a large enough effect; inconclusive means small, poorly fitted or top-dose-only effect; inactive means no such curve, though single readings can be large or run the other way; tested in mouse RAW 264.7 cells; further: nearly all actives have a fitted effect of over 55% in size
Abeta yeast res – compounds reversing amyloid beta toxicity in yeast; yeast expressing A-beta42, growth rescue, OD600, 48 h; response scale: 0% DMSO, 100% iron-clioquinol control; Potency, µM (titrated, usually from 46.1 µM), usual class: activators; 0.063% of 410,000 active; further: nearly all actives have a fitted effect of over 55% in size
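Yeast A-beta toxicity model in growth medium with pinned compounds, 48 h at 30 C; growth read as absorbance at 600 nm. Normalized to FeCl3/clioquinol equimolar mix (positive) and DMSO (negative).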
Of the large screens only hits and unclear results are named; the others gave an inactive call. Unless noted, the call rests on the fitted dose curve; in most records, active means well fitted curve in the direction sought with a large enough effect; inconclusive means small, poorly fitted or top-dose-only effect, or another doubt; inactive means no such curve, though single readings can be large; an effect the other way counts as inactive or inconclusive.

O=C(N1CCc2[nH]c3ccccc3c2C1)C(F)(F)F	none
Cc1cccc(-c2noc(CCCC(=O)Nc3cccnc3)n2)c1	BCR signal inh inconclusive (no result: FUS yeast rescue)
Cc1cccc(NC(=O)N2CCC(c3nc4ccccc4o3)CC2)c1	none
CCN(CC)C(=O)[C@H]1C[C@H](CC(=O)NCc2cccc(C(F)(F)F)c2)C(=O)N2CCc3c([nH]c4ccc(Cl)cc34)[C@]12C	FUS yeast rescue inconclusive, TDP-43 yeast inh inconclusive, aSyn yeast inh inconclusive, BCR signal inh inconclusive, uPA generation inconclusive
CCCCCN(C(=O)CCC(=O)OC(C)C(=O)c1ccc(Cl)cc1)c1c(N)n(CCCC)c(=O)[nH]c1=O (stereo unspecified)	FUS yeast rescue 32µM
Cc1cc(OCCCCN2C(=O)NC(C)(C)C2=O)cc(C)c1Cl	TDP-43 yeast inh 17.8µM, BCR signal inh inconclusive (no result: aSyn yeast inh)
OC(c1ccc(F)c(F)c1)c1nc(-c2cccs2)cs1 (stereo unspecified)	TDP-43 yeast inh 22.4µM (no result: BCR signal inh, uPA generation)
CCOC(=O)C1=C(C)OC(=Cc2ccccc2)C1=O	none (no result: BCR signal inh, uPA generation)
CNCc1cn2cc(Cl)ccc2n1	none
CCC1=NN(C(=O)c2ccccc2Br)C(O)(c2ccc(Br)cc2)C1 (stereo unspecified)	BCR signal inh inconclusive
C(=N\Nc1nc2ccccc2[nH]1)/c1ccccc1	BCR signal inh inconclusive
Cc1ccc(C2CCN(C(=S)Nc3cccc(C)c3)C2)cc1 (stereo unspecified)	FUS yeast rescue inconclusive, TDP-43 yeast inh 22µM, Abeta yeast res 13µM
Cc1nc(CS(=O)(=O)c2ccccc2)cc(Sc2ccccc2Cl)n1	TDP-43 yeast inh 32µM
C[C@H](NS(=O)(=O)OCC(Cl)(Cl)Cl)C1CC1c1ccccc1 (stereo partly specified)	TDP-43 yeast inh 22.4µM
Cc1ccc(C(=O)OC(C)CN2CCN(C)CC2)cc1 (stereo unspecified)	none
CC(Sc1nc(-c2ccc(F)cc2)cs1)C(=O)Nc1ccc(Cl)cn1 (stereo unspecified)	BCR signal inh inconclusive
COc1ccc(CN2CCNC(=O)C2CC(=O)NCCCn2cccn2)c(OC)c1 (stereo unspecified)	none
C=CCn1c(SCCN2CCOCC2)nc2c1c(=O)[nH]c(=O)n2C	none
Cc1oc(-c2cccc(Cl)c2)nc1CSCC(=O)NCc1ccccc1Cl	TDP-43 yeast inh 22µM (no result: aSyn yeast inh, BCR signal inh, uPA generation)
Cc1ccc(-c2csc3ncn(Cc4ccc(C(=O)O)cc4)c(=O)c23)cc1C	TDP-43 yeast inh 20µM, aSyn yeast inh inconclusive
COc1cccc(-c2ccc(C#N)c(OC(=O)c3ccc(Cl)cc3)n2)c1	none
COC[C@@H]1CCCN1c1ccc2c(c1)O[C@@H](COCc1ccccc1)CN([C@H](C)c1ccccc1)S2(=O)=O	FUS yeast rescue inconclusive (no result: BCR signal inh, uPA generation)
COc1ccc2c(c1)c(=O)c(C(=O)c1ccc(F)cc1)cn2CC(=O)Nc1ccc2c(c1)OCCO2	none (no result: aSyn yeast inh, BCR signal inh, uPA generation)
Cn1nc(C(=O)Nc2cccc(C(=O)NC3CC3)c2)c2ccccc2c1=O	none
O=C(COc1ccccc1Cl)Nc1ccc(N2CCN(C(=O)c3ccccc3)CC2)cc1	TDP-43 yeast inh 22.4µM, BCR signal inh inconclusive
Cc1nn(C)c(Nc2ccc(Br)cc2)c1Br	TDP-43 yeast inh 17.8µM, aSyn yeast inh inconclusive, Abeta yeast res inconclusive
COc1ccccc1N1CCN(C(=O)c2oc3ccc(Br)cc3c2C)CC1	TDP-43 yeast inh 18µM
O=C(Nc1nnc(SCc2ccc(F)cc2)s1)c1cccnc1Cl	TDP-43 yeast inh inconclusive
S=C(NCCc1ccc(Cl)cc1)NC1CCCC1	BCR signal inh inconclusive, Abeta yeast res 10µM
CO/N=C1\CCn2c1c(C)c1ccccc12	none
Cc1cccc(-n2nnnc2S(C)(=O)=O)c1	TDP-43 yeast inh 18µM, BCR signal inh inconclusive (no result: aSyn yeast inh, uPA generation)
CCOC(=O)[C@]12CCCC=C1N(Cc1ccc(Cl)cc1Cl)C(=O)[C@H](CC(=O)NCc1cccs1)C2	FUS yeast rescue inconclusive (no result: BCR signal inh, uPA generation)
O=C(CCCc1nc(-c2ccc(Cl)cc2)no1)Nc1cccnc1	TDP-43 yeast inh 16µM, aSyn yeast inh inconclusive, BCR signal inh inconclusive
Cc1ccnc(Sc2ccc([N+](=O)[O-])cc2[N+](=O)[O-])n1	TDP-43 yeast inh 20µM, BCR signal inh inconclusive
C#CCOc1c(Cl)cc(/C=C2/C(=O)ON=C2C)cc1OC	TDP-43 yeast inh 15.8µM
O=C(O)c1ccccc1CSc1nc2ccccc2o1	TDP-43 yeast inh inconclusive, BCR signal inh inconclusive
O=c1oc2ccccc2nc1/C=C(\O)c1ccccc1	BCR signal inh inconclusive, uPA generation 2.2µM
O=C(NNC1=C(C(=O)C(F)(F)F)CCC1)c1ccccc1O	BCR signal inh inconclusive
O=C(Nc1ccc(Cl)c(-c2nc3ccccc3[nH]2)c1)c1cccnc1	FUS yeast rescue inconclusive
COC(=O)[C@]12C[C@H](CC(=O)NCc3ccc(OC)c(OC)c3)C(=O)N(Cc3ccc(Cl)cc3Cl)C1=C[C@H](C(C)C)O[C@@H]2C1CC1	FUS yeast rescue 28.2µM (no result: TDP-43 yeast inh, aSyn yeast inh, BCR signal inh, uPA generation, Abeta yeast res)
O=C(N/N=C/c1c(O)ccc2ccccc12)C(=O)N1CCCC1	aSyn yeast inh 22.4µM, Abeta yeast res inconclusive (no result: BCR signal inh, uPA generation)
O=C(/C=C/c1cccnc1)c1ccc(NC(=O)c2cccc(Br)c2)cc1	none
CCOC(=O)CSc1ccc(S(=O)(=O)N(C)C2CCCCC2)cc1[N+](=O)[O-]	none
O=C(Nc1cc([N+](=O)[O-])ccc1N1CCCC1)c1cccs1	none
C=CCNC(=O)c1ccc2c3n(nc2c1)-c1ccc(Cl)cc1CO3	uPA generation 5µM (no result: BCR signal inh)
Cc1ccc(NC(=O)c2ccc(C)cc2)cc1	uPA generation 2.8µM
CC1=NOC(=O)/C1=C/c1ccc(O)c(Cl)c1	none
Cc1ccc(Cl)cc1N1CCN(C(=O)c2noc3c2CCCC3)CC1	TDP-43 yeast inh 22µM (no result: aSyn yeast inh, BCR signal inh, uPA generation)
O=[N+]([O-])c1ccccc1NCCNS(=O)(=O)c1ccc(Cl)cc1	TDP-43 yeast inh 11µM (no result: FUS yeast rescue)
CC(C)c1nc2sc3c(=O)[nH]cnc3c2c2c1CCC2	BCR signal inh inconclusive
Cc1ccc2c(c1)C(c1ccccc1)N(C(=O)c1ccc(S(=O)(=O)N3CCCC3)cc1)CC(=O)N2 (stereo unspecified)	FUS yeast rescue 25µM (no result: aSyn yeast inh, BCR signal inh, uPA generation)
